# Changes are numbered by the printed parent chain.
# Experiments:
# Assay in all cases: PBM; 200 nM protein, PBS
# Settings in all cases: dsDNA, one strand shown
# PRRX1 [1] = biological target: PRRX1 (Homo sapiens, UniProt P54821 80-166, F113S)
# PRRX1 [2] = biological target: PRRX1 (Homo sapiens, UniProt P54821 80-166)
# HOXB6 [3] = biological target: HOXB6 (Homo sapiens, UniProt P17509 132-218, K202E)
# MSX2 [4] = biological target: MSX2 (Homo sapiens, UniProt P35548 130-214)
# MSX2 [5] = biological target: MSX2 (Homo sapiens, UniProt P35548 130-214, F161Y)
# HOXB6 [6] = biological target: HOXB6 (Homo sapiens, UniProt P17509 132-218)
# NKX2-6 [7] = biological target: T1, NKX2-6 (Homo sapiens, UniProt A6NCS4 118-204, R150C)
# T1 sequence: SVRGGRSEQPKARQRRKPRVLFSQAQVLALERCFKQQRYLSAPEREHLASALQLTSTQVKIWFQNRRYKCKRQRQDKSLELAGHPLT
# MSX2 [8] = biological target: MSX2 (Homo sapiens, UniProt P35548 130-214, R199I)
# ALX1 [9] = biological target: ALX1 (Homo sapiens, UniProt Q15699 118-204, L144V)
# ALX1 [10] = biological target: ALX1 (Homo sapiens, UniProt Q15699 118-204, L144R)
# ALX1 [11] = biological target: ALX1 (Homo sapiens, UniProt Q15699 118-204)
# HOXD13 [12] = biological target: HOXD13 (Homo sapiens, UniProt P35453 263-343, T313R)
# HOXD13 [13] = biological target: HOXD13 (Homo sapiens, UniProt P35453 263-343)
# HOXD13 [14] = biological target: HOXD13 (Homo sapiens, UniProt P35453 263-343, T313A)
# ALX3 [15] = biological target: ALX3 (Homo sapiens, UniProt O95076 139-225)
# ALX3 [16] = biological target: ALX3 (Homo sapiens, UniProt O95076 139-225, L168Q)
# ALX3 [17] = biological target: ALX3 (Homo sapiens, UniProt O95076 139-225, L168V)
# VAX1 [18] = biological target: VAX1 (Homo sapiens, UniProt Q5SQQ9 86-172)
# VAX1 [19] = biological target: VAX1 (Homo sapiens, UniProt Q5SQQ9 86-172, T142I)
# VAX1 [20] = biological target: VAX1 (Homo sapiens, UniProt Q5SQQ9 86-172, K157R)
# CRX [21] = biological target: CRX (Homo sapiens, UniProt O43186 26-111)
# CRX [22] = biological target: CRX (Homo sapiens, UniProt O43186 26-111, E42D)
# CRX [23] = biological target: CRX (Homo sapiens, UniProt O43186 26-111, R41L)
# VENTX = biological target: T2, VENTX (Homo sapiens, UniProt O95231 78-163, Y115F)
# T2 sequence: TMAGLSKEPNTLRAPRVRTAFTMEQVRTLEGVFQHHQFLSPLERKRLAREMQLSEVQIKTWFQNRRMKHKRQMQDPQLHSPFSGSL
# HOXA2 [24] = biological target: HOXA2 (Homo sapiens, UniProt O43364 129-215, R185T)
# HOXA2 [25] = biological target: HOXA2 (Homo sapiens, UniProt O43364 129-215, R185K)
# NKX2-6 [26] = biological target: T3, NKX2-6 (Homo sapiens, UniProt A6NCS4 118-204)
# T3 sequence: T1 sequence with C33R
# PROP1 [27] = biological target: PROP1 (Homo sapiens, UniProt O75360 56-141)
# PROP1 [28] = biological target: PROP1 (Homo sapiens, UniProt O75360 56-141, R99H)
# NKX2-6 [29] = biological target: T4, NKX2-6 (Homo sapiens, UniProt A6NCS4 118-204, F151L)
# T4 sequence: T1 sequence with C33R, F34L
# PROP1 [30] = biological target: PROP1 (Homo sapiens, UniProt O75360 56-141, F88S)
# Sequence of PROP1 (Homo sapiens, UniProt O75360 56-141, F88S) (O75360 56-141 F88S): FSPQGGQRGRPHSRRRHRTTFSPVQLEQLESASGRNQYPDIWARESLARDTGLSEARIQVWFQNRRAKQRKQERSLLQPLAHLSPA
# Sequence of CRX (Homo sapiens, UniProt O43186 26-111) (O43186 26-111): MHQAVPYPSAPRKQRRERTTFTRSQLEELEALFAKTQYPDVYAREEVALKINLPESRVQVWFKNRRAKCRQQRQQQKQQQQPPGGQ
# Sequence of PRRX1 (Homo sapiens, UniProt P54821 80-166, F113S) (P54821 80-166 F113S): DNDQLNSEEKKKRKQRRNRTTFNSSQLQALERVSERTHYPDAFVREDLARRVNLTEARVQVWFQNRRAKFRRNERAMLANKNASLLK
# Sequence of CRX (Homo sapiens, UniProt O43186 26-111, R41L) (O43186 26-111 R41L): as the sequence (O43186 26-111) above, with R16L counted along it
# Sequence of VAX1 (Homo sapiens, UniProt Q5SQQ9 86-172, K157R) (Q5SQQ9 86-172 K157R): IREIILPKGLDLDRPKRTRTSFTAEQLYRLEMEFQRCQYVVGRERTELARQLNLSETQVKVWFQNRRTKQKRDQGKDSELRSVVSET
# Sequence of PRRX1 (Homo sapiens, UniProt P54821 80-166) (P54821 80-166): as the sequence (P54821 80-166 F113S) above, with S34F counted along it
# Sequence of CRX (Homo sapiens, UniProt O43186 26-111, E42D) (O43186 26-111 E42D): as the sequence (O43186 26-111) above, with E17D counted along it
# Sequence of VAX1 (Homo sapiens, UniProt Q5SQQ9 86-172) (Q5SQQ9 86-172): as the sequence (Q5SQQ9 86-172 K157R) above, with R72K counted along it
# Sequence of VAX1 (Homo sapiens, UniProt Q5SQQ9 86-172, T142I) (Q5SQQ9 86-172 T142I): as the sequence (Q5SQQ9 86-172 K157R) above, with T57I, R72K counted along it
# Sequence of ALX1 (Homo sapiens, UniProt Q15699 118-204, L144V) (Q15699 118-204 L144V): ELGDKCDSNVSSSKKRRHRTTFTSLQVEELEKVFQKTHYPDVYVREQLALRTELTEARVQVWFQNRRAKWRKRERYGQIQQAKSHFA
# Sequence of MSX2 (Homo sapiens, UniProt P35548 130-214, F161Y) (P35548 130-214 F161Y): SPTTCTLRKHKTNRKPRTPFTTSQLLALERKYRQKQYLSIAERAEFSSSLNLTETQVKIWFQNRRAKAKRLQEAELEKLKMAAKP
# Sequence of ALX1 (Homo sapiens, UniProt Q15699 118-204) (Q15699 118-204): as the sequence (Q15699 118-204 L144V) above, with V27L counted along it
# Sequence of ALX1 (Homo sapiens, UniProt Q15699 118-204, L144R) (Q15699 118-204 L144R): as the sequence (Q15699 118-204 L144V) above, with V27R counted along it
# Sequence of MSX2 (Homo sapiens, UniProt P35548 130-214) (P35548 130-214): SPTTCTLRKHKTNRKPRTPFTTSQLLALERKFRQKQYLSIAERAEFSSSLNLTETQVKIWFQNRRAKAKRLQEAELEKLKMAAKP
# Sequence of HOXD13 (Homo sapiens, UniProt P35453 263-343) (P35453 263-343): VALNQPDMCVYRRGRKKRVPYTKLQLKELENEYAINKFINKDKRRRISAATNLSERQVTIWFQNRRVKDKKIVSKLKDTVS
# Sequence of HOXB6 (Homo sapiens, UniProt P17509 132-218) (P17509 132-218): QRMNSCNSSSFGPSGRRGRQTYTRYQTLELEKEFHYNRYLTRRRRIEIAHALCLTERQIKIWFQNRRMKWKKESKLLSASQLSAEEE
# Sequence of HOXA2 (Homo sapiens, UniProt O43364 129-215, R185K) (O43364 129-215 R185K): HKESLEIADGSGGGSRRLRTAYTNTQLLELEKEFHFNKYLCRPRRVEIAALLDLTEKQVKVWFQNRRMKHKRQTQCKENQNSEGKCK
# Sequence of HOXB6 (Homo sapiens, UniProt P17509 132-218, K202E) (P17509 132-218 K202E): as the sequence (P17509 132-218) above, with K71E counted along it
# Sequence of HOXD13 (Homo sapiens, UniProt P35453 263-343, T313A) (P35453 263-343 T313A): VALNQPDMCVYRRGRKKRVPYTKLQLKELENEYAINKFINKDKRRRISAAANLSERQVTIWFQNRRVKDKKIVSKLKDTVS
# Sequence of HOXD13 (Homo sapiens, UniProt P35453 263-343, T313R) (P35453 263-343 T313R): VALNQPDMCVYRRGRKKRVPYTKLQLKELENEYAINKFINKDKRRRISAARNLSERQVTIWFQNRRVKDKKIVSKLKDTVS
# Sequence of PROP1 (Homo sapiens, UniProt O75360 56-141, R99H) (O75360 56-141 R99H): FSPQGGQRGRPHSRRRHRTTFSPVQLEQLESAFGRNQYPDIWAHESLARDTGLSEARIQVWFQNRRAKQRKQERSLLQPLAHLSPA
# Sequence of MSX2 (Homo sapiens, UniProt P35548 130-214, R199I) (P35548 130-214 R199I): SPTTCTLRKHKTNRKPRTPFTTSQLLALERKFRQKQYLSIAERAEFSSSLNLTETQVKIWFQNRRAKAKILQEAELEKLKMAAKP
# Sequence of ALX3 (Homo sapiens, UniProt O95076 139-225, L168Q) (O95076 139-225 L168Q): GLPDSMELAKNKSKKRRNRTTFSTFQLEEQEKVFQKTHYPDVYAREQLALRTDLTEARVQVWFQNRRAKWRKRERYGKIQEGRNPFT
# Sequence of ALX3 (Homo sapiens, UniProt O95076 139-225) (O95076 139-225): as the sequence (O95076 139-225 L168Q) above, with Q30L counted along it
# Sequence of HOXA2 (Homo sapiens, UniProt O43364 129-215, R185T) (O43364 129-215 R185T): as the sequence (O43364 129-215 R185K) above, with K57T counted along it
# Sequence of PROP1 (Homo sapiens, UniProt O75360 56-141) (O75360 56-141): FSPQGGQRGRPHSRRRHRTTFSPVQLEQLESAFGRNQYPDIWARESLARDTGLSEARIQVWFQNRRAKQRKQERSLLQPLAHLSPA
# Sequence of ALX3 (Homo sapiens, UniProt O95076 139-225, L168V) (O95076 139-225 L168V): as the sequence (O95076 139-225 L168Q) above, with Q30V counted along it
sequence,measurement,setting,value
GGGGCTCA,binding signal,PRRX1 [1],"9.31 upbm affinity estimate (log intensity, higher = more binding, comparable within an allelic series)"
same,binding signal,PRRX1 [2],"9.52 upbm affinity estimate (log intensity, higher = more binding, comparable within an allelic series)"
CCCGTCCC,binding signal,PRRX1 [1],"9.36 upbm affinity estimate (log intensity, higher = more binding, comparable within an allelic series)"
same,binding signal,PRRX1 [2],"9.4 upbm affinity estimate (log intensity, higher = more binding, comparable within an allelic series)"
CCAGATTA,binding signal,HOXB6 [3],"9.66 upbm affinity estimate (log intensity, higher = more binding, comparable within an allelic series)"
same,binding signal,MSX2 [4],"11.3 upbm affinity estimate (log intensity, higher = more binding, comparable within an allelic series)"
same,binding signal,MSX2 [5],"11.1 upbm affinity estimate (log intensity, higher = more binding, comparable within an allelic series)"
same,binding signal,HOXB6 [6],"10.3 upbm affinity estimate (log intensity, higher = more binding, comparable within an allelic series)"
GGGGACCC,binding signal,NKX2-6 [7],"9.43 upbm affinity estimate (log intensity, higher = more binding, comparable within an allelic series)"
CTGCTGGC,binding signal,MSX2 [8],"9.25 upbm affinity estimate (log intensity, higher = more binding, comparable within an allelic series)"
same,binding signal,MSX2 [4],"9.22 upbm affinity estimate (log intensity, higher = more binding, comparable within an allelic series)"
same,binding signal,MSX2 [5],"9.31 upbm affinity estimate (log intensity, higher = more binding, comparable within an allelic series)"
GACGCGTC,binding signal,ALX1 [9],"6.58 upbm affinity estimate (log intensity, higher = more binding, comparable within an allelic series)"
same,binding signal,ALX1 [10],"6.43 upbm affinity estimate (log intensity, higher = more binding, comparable within an allelic series)"
same,binding signal,ALX1 [11],"6.73 upbm affinity estimate (log intensity, higher = more binding, comparable within an allelic series)"
ATTTATGG,binding signal,HOXD13 [12],"10.8 upbm affinity estimate (log intensity, higher = more binding, comparable within an allelic series)"
same,binding signal,HOXD13 [13],"12.1 upbm affinity estimate (log intensity, higher = more binding, comparable within an allelic series)"
same,binding signal,HOXD13 [14],"11.8 upbm affinity estimate (log intensity, higher = more binding, comparable within an allelic series)"
CCAGGGGC,binding signal,ALX3 [15],"7.59 upbm affinity estimate (log intensity, higher = more binding, comparable within an allelic series)"
same,binding signal,ALX3 [16],"7.73 upbm affinity estimate (log intensity, higher = more binding, comparable within an allelic series)"
same,binding signal,ALX3 [17],"7.75 upbm affinity estimate (log intensity, higher = more binding, comparable within an allelic series)"
ACAGATTA,binding signal,VAX1 [18],"10 upbm affinity estimate (log intensity, higher = more binding, comparable within an allelic series)"
same,binding signal,VAX1 [19],"9.28 upbm affinity estimate (log intensity, higher = more binding, comparable within an allelic series)"
same,binding signal,VAX1 [20],"9.72 upbm affinity estimate (log intensity, higher = more binding, comparable within an allelic series)"
CGGCACGA,binding signal,CRX [21],"8.45 upbm affinity estimate (log intensity, higher = more binding, comparable within an allelic series)"
same,binding signal,NKX2-6 [7],"9.55 upbm affinity estimate (log intensity, higher = more binding, comparable within an allelic series)"
same,binding signal,CRX [22],"8.43 upbm affinity estimate (log intensity, higher = more binding, comparable within an allelic series)"
same,binding signal,VAX1 [18],"6.96 upbm affinity estimate (log intensity, higher = more binding, comparable within an allelic series)"
same,binding signal,VAX1 [19],"7.11 upbm affinity estimate (log intensity, higher = more binding, comparable within an allelic series)"
same,binding signal,CRX [23],"8.41 upbm affinity estimate (log intensity, higher = more binding, comparable within an allelic series)"
same,binding signal,VAX1 [20],"7.16 upbm affinity estimate (log intensity, higher = more binding, comparable within an allelic series)"
AGCTCAGC,binding signal,CRX [21],"9.88 upbm affinity estimate (log intensity, higher = more binding, comparable within an allelic series)"
same,binding signal,CRX [22],"9.76 upbm affinity estimate (log intensity, higher = more binding, comparable within an allelic series)"
ATCAGTTA,binding signal,CRX [21],"9.84 upbm affinity estimate (log intensity, higher = more binding, comparable within an allelic series)"
same,binding signal,CRX [22],"9.71 upbm affinity estimate (log intensity, higher = more binding, comparable within an allelic series)"
ACTTTATC,binding signal,CRX [21],"10.6 upbm affinity estimate (log intensity, higher = more binding, comparable within an allelic series)"
same,binding signal,CRX [22],"10.4 upbm affinity estimate (log intensity, higher = more binding, comparable within an allelic series)"
GTGATTAA,binding signal,CRX [21],"12.3 upbm affinity estimate (log intensity, higher = more binding, comparable within an allelic series)"
same,binding signal,VENTX,"11.5 upbm affinity estimate (log intensity, higher = more binding, comparable within an allelic series)"
same,binding signal,HOXA2 [24],"12.7 upbm affinity estimate (log intensity, higher = more binding, comparable within an allelic series)"
same,binding signal,CRX [22],"12.2 upbm affinity estimate (log intensity, higher = more binding, comparable within an allelic series)"
same,binding signal,HOXA2 [25],"13.2 upbm affinity estimate (log intensity, higher = more binding, comparable within an allelic series)"
same,binding signal,CRX [23],"11.7 upbm affinity estimate (log intensity, higher = more binding, comparable within an allelic series)"
CACCACGC,binding signal,CRX [21],"8.26 upbm affinity estimate (log intensity, higher = more binding, comparable within an allelic series)"
same,binding signal,PRRX1 [1],"9.44 upbm affinity estimate (log intensity, higher = more binding, comparable within an allelic series)"
same,binding signal,NKX2-6 [7],"9.32 upbm affinity estimate (log intensity, higher = more binding, comparable within an allelic series)"
same,binding signal,CRX [22],"8.36 upbm affinity estimate (log intensity, higher = more binding, comparable within an allelic series)"
same,binding signal,ALX1 [9],"6.3 upbm affinity estimate (log intensity, higher = more binding, comparable within an allelic series)"
same,binding signal,NKX2-6 [26],"9.32 upbm affinity estimate (log intensity, higher = more binding, comparable within an allelic series)"
same,binding signal,ALX1 [10],"6.36 upbm affinity estimate (log intensity, higher = more binding, comparable within an allelic series)"
same,binding signal,PROP1 [27],"6.81 upbm affinity estimate (log intensity, higher = more binding, comparable within an allelic series)"
same,binding signal,PROP1 [28],"6.8 upbm affinity estimate (log intensity, higher = more binding, comparable within an allelic series)"
same,binding signal,VAX1 [18],"7.04 upbm affinity estimate (log intensity, higher = more binding, comparable within an allelic series)"
same,binding signal,NKX2-6 [29],"9.49 upbm affinity estimate (log intensity, higher = more binding, comparable within an allelic series)"
same,binding signal,PROP1 [30],"6.67 upbm affinity estimate (log intensity, higher = more binding, comparable within an allelic series)"
same,binding signal,VAX1 [19],"7.3 upbm affinity estimate (log intensity, higher = more binding, comparable within an allelic series)"
same,binding signal,CRX [23],"8.34 upbm affinity estimate (log intensity, higher = more binding, comparable within an allelic series)"
same,binding signal,ALX1 [11],"6.37 upbm affinity estimate (log intensity, higher = more binding, comparable within an allelic series)"
same,binding signal,PRRX1 [2],"9.04 upbm affinity estimate (log intensity, higher = more binding, comparable within an allelic series)"
same,binding signal,VAX1 [20],"7.04 upbm affinity estimate (log intensity, higher = more binding, comparable within an allelic series)"

# — paper PMC11006913
